# From PubChem BioAssay (NCI)
# This is part of a sample that, as a whole, favours compounds with a hit. Of some 83,000 tested, about 20% had one in any assay.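 Results are percent growth after 48 hours of single-concentration exposure. 100 means growth as in untreated cells, lower positive values show inhibition; negative values down to -100 show cell death.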 Values without a mark were called inactive. Calls of active or inactive are those of the source. How the source made its calls: active means growth percent below 10; inactive means the rest.
# Key:
# Assay in all cases: NCI-60 one-dose screen, 48 h (100 = growth as untreated, 0 = no growth, -100 = all killed)
# [1] = system: NCI-H226 lung; settings: 10 µM
# [2] = system: NCI-H322M lung; settings: 10 µM unless noted
# [3] = system: HOP-62 NSCLC; settings: 10 µM unless noted
# [4] = system: NCI-H460 lung; settings: 10 µM unless noted
# [5] = system: HOP-92 NSCLC; settings: 10 µM unless noted
# [6] = system: NCI-H522 lung; settings: 10 µM
# [7] = system: A549/ATCC NSCLC; settings: 10 µM unless noted
# [8] = system: 786-0 renal; settings: 10 µM unless noted
# [9] = system: COLO 205 colon; settings: 10 µM unless noted
# [10] = system: DU-145 prostate; settings: 10 µM unless noted
# [11] = system: K-562 leukemia; settings: 10 µM unless noted
# [12] = system: MDA-MB-231 breast; settings: 10 µM unless noted
# [13] = system: RXF 393 renal; settings: 10 µM unless noted
# [14] = system: SF-268 CNS; settings: 10 µM unless noted
# [15] = system: SF-295 CNS; settings: 10 µM unless noted
# [16] = system: SF-539 CNS; settings: 10 µM unless noted
# [17] = system: UACC-257 melanoma; settings: 10 µM unless noted
# [18] = system: M14 melanoma; settings: 10 µM unless noted
# [19] = system: MALME-3M melanoma; settings: 10 µM unless noted
SMILES,growth [1],growth [2],growth [3],growth [4],growth [5],growth [6],growth [7],growth [8],growth [9],growth [10],growth [11],growth [12],growth [13],growth [14],growth [15],growth [16],growth [17],growth [18],growth [19]
Clc1ccc(Nc2ccnc(N3CCN(c4ccnc5cc(Cl)ccc45)CC3)n2)cc1,62.5%,48.6%,47.4%,48.4%,39.4%,35.1%,48.6%,48.4%,46.5%,78.2%,15.7%,33.8%,62.6%,57.3%,18.8%,62.2%,81.7%,33.7%,–
O=C(O)C[C@H](O)C[C@H](O)/C=C/c1c(C2CC2)nc2ccccc2c1-c1ccc(F)cc1,65.6%,58.1%,84.9%,94.4%,-12% (active),53.7%,105%,91.9%,102%,113%,–,-47.7% (active),63.5%,31.9%,22.9%,81.2%,95.5%,90.8%,104%
C=CC(=O)N1CC2(CCC(n3nc(-c4ccc(Oc5ccccc5)cc4)c4c(N)ncnc43)CC2)C1,-77.7% (active),0.179% (active),-2.62% (active),-76.8% (active),-66.4% (active),–,-78.7% (active),-87.7% (active),-11.6% (active),-52.3% (active),3.48% (active),-31% (active),-94.9% (active),-81.1% (active),-13.9% (active),-94.4% (active),–,-79.7% (active),-70.7% (active)
NC1=NC(c2ccccc2OS(=O)(=O)c2ccc(Br)cc2)n2c(nc3ccccc32)N1 (stereo not drawn),102%,101%,75.2%,97.6%,-1.3% (active),82%,95.9%,–,91.8%,109%,74.4%,80.1%,109%,95.1%,99.1%,96%,96.8%,–,104%
C[C@@H](Oc1cc(-c2cnn(C3CC4(CCNCC4)C3)c2)cnc1N)c1c(F)ccc(Cl)c1Cl,65.5%,44.4%,28.4%,-11.7% (active),-18.8% (active),-0.334% (active),-14.4% (active),-2.08% (active),-8.9% (active),37.9%,-19.9% (active),-54% (active),-31.5% (active),-24.5% (active),-10.2% (active),-90.7% (active),-89.5% (active),-75.5% (active),-67.6% (active)
COc1ccc(C(=O)COc2cccc(/C=C3\CSc4ccc(C)cc4C3=O)c2)cc1,77.7%,104%,104%,104%,98.5%,45.8%,96%,100%,116%,109%,29.3%,79.4%,71.1%,104%,102%,103%,95.5%,93.8%,98.2%
COc1ccc(-c2nc3sc(C)cn3c2/C=C/C(=O)c2cc(OC)c(OC)c(OC)c2)cc1,76.9%,76.1%,90.1%,50.5%,46.2%,37.8%,–,48.2%,67.9%,82.2%,75.6%,39.5%,84.5%,73.4%,51.3%,77.6%,50.8%,43%,39.3%
O=S(=O)(OCCO)c1ccccc1,98.1%,103%,126%,113%,101%,95.5%,97.2%,108%,118%,112%,–,97.2%,98.1%,102%,93.1%,106%,103%,109%,105%
O=C1/C(=C/c2ccc(F)cc2)CN(Cc2cn(CCNc3ccnc4cc(Cl)ccc34)nn2)C/C1=C\c1ccc(F)cc1,-62.3% (active),-0.345% (active),-55.3% (active),-42.8% (active),-50.5% (active),-75.4% (active),-31.3% (active),-66.2% (active),-53.4% (active),5.98% (active),5.23% (active),-39.7% (active),-97.2% (active),-80.2% (active),-55.5% (active),-78.5% (active),-72.5% (active),-49.7% (active),-80.6% (active)
O=C1/C(=C/c2ccc(Cl)cc2)CN(Cc2cn(CCCNc3ccnc4cc(Cl)ccc34)nn2)C/C1=C\c1ccc(Cl)cc1,-81.4% (active),-28.9% (active),-69.4% (active),-67.6% (active),-65.3% (active),-92.8% (active),-62.9% (active),-74.4% (active),-61.3% (active),-11.6% (active),0.972% (active),-58.4% (active),-97.6% (active),-84.7% (active),-56.1% (active),-91.5% (active),-69.4% (active),-64.9% (active),-64.6% (active)
CC(=O)N(CC(O)CO)c1c(I)c(C(=O)NCCO)c(I)c(C(=O)NCC(O)CO)c1I (stereo not drawn),98.7%,93%,99.2%,111%,–,97.8%,100%,91%,105%,110%,97%,90.5%,103%,105%,118%,100%,103%,92.6%,92.4%
CC(C)NCC(O)COc1ccc(CCOCC2CC2)cc1 (stereo not drawn),90.7%,106%,104%,108%,–,118%,99.5%,100%,116%,111%,97.6%,99.6%,97.1%,108%,108%,107%,108%,96.6%,103%
COC(=O)c1cc(-c2ccc(C)cc2)n(C(=O)CSc2nc3sc(C(N)=O)c(C)c3c(=O)n2Cc2ccccc2)n1,103%,129%,98.6%,103%,92.5%,95%,107%,102%,93.5%,102%,101%,–,106%,108%,109%,104%,106%,102%,–
COc1ccc(-c2nn(-c3ccc(NC(=O)c4ccc(Cl)c(Cl)c4)cc3)cc2-c2ccncc2)cc1Cl,75.8%,69.1%,6.02% (active),20.6%,37.1%,54.3%,42.7%,-33% (active),-27.2% (active),68.4%,5.86% (active),-16.3% (active),-82.1% (active),49.2%,-31.5% (active),26%,93.3%,6.62% (active),43%
O=[N+]([O-])c1ccc(C=C2C(Cl)=C(Cl)C(Cl)=C2Cl)cc1,62.7%,121%,78.3%,90.6%,–,46.1%,92.1%,19.8%,54%,73%,7.31% (active),74.8%,0.914% (active),55.1%,86.3%,75.8%,67.7%,36.9%,108%
Cc1ccc2c(c1)c(Sc1ccc(C(=O)NO)cc1)c1n2CN(C)CC1,-0.932% (active),31.1%,33.7%,7.16% (active),27.9%,–,1.5% (active),37.7%,14.1%,11.7%,11.5%,-32.2% (active),33%,1.67% (active),11.8%,-35.1% (active),–,26%,26.6%
C[C@H]1C(=O)C23CCC1C[C@@]21O[C@@H]2C(C)(C)C=CC(=O)C23COC1=O,94.2%,105%,101%,101%,114%,93.2%,83.9%,109%,105%,104%,104%,118%,108%,104%,110%,111%,98.7%,102%,110%
